Most compounds without a hit are left out; they make up all but 1.6% or so of the library.
Efflux pump mplx: blocks antifungal efflux pumps in multiplex yeast assay | inhibition, % at 10 µM | S. cerevisiae Candida pump triplex, Nile Red efflux | hit rate 0.44% among 330,000;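 active = plate passing quality check with inhibition over a set limit, or well fluorescence over plate mean plus 4 SD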;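 also: Nile Red retained in pooled yeast measured as flow cytometry median fluorescence; 0% = buffer negative control and 100% = Enniatin B positive control; higher means more Nile Red kept so more efflux inhibition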
ATG4B inh: ATG4B (human) cysteine protease inhibition; AID 504462; ATG4B cleavage of LC3-PLA2, NBD-HPC fluorescence, 1 h; hit rate 0.51% among 340,000; Q9Y4P1; inhibition, % at 8.33 µM; in the data active = inhibition above about 40%
Target sequence (Q9Y4P1 whole entry, looked up): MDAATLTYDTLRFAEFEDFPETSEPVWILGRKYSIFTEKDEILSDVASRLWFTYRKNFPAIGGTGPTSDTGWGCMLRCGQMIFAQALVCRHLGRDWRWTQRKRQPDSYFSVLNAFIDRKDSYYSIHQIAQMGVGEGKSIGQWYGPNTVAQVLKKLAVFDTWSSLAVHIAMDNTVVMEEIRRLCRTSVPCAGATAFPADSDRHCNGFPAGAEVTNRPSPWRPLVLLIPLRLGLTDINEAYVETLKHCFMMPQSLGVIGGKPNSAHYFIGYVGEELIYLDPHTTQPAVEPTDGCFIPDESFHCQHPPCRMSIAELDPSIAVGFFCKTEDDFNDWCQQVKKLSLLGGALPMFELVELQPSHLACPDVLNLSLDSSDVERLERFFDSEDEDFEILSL
CR mimetic SO: yeast age-related superoxide inhibition as caloric restriction mimetic | S. cerevisiae aged cells, superoxide DHE fluorescence; active compounds read low | superoxide response (% of plate mean), % at 10 µM | hit rate 0.18% among 330,000;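 active = superoxide response under a set limit, about three screen SD below normal, cut at about 65% in these data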;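 also: yeast aged for seven days with compound at 30 °C before DHE staining; 100% = average MFI of all compound-treated wells on the plate with controls excluded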
GRK2 inh: human GRK2 inhibition via aptamer displacement | P25098 | bead flow cytometry, FAM-aptamer displacement from GRK2 | inhibition of aptamer binding, % at 10 µM | hit rate 0.59% among 330,000;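 active = inhibition of aptamer binding above 40%, roughly 3 SD of noise, on plates passing a quality check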;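 also: median bead fluorescence of bound FAM aptamer so fluorescent compounds give negative values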
Cmpd fluor yeast: compound fluorescence in yeast efflux pump counter-screen | S. cerevisiae AD/pABC3, flow cytometry | fluorescence ratio to DMSO, % at 10 µM | shares compounds with Efflux pump mplx | hit rate 4% among 1,700;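 active = fluorescence ratio to DMSO above its plate's cutoff, the plate mean ratio plus 5 SD, cut at about 210% in these data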;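 also: unstained yeast with no Nile Red so the signal is compound autofluorescence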
CaMdr1 efflux inh: inhibitors of Candida albicans Mdr1 efflux pump; shares compounds with Efflux pump mplx; AID 588518; hit rate 1% among 1,700; S. cerevisiae AD/CaMDR1, Nile Red efflux, flow cytometry; inhibition, % at 10 µM; in the data active = inhibition above about 26%;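 also: 0% = DMSO vehicle and 100% = reference inhibitor; higher means more Nile Red retained so more efflux inhibition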
CaCdr2 efflux inh: Candida Cdr2 efflux pump inhibition | shares compounds with Efflux pump mplx | S. cerevisiae AD/CaCDR2, Nile Red retention, flow cytometry | Nile Red retention ratio vs DMSO, % at 10 µM | hit rate 4% among 1,700 | AID 588520; in the data active = Nile Red retention ratio vs DMSO above about 190%;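 also: higher ratio means more blocking of Cdr2 efflux of the dye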
CaCdr1 efflux inh: blocks the Candida albicans Cdr1 efflux pump in yeast. inhibition, % at 10 µM. hit rate 1% among 1,700. shares compounds with Efflux pump mplx. S. cerevisiae AD/CaCDR1, Nile Red efflux, flow cytometry;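 active = inhibition above the screen-wide mean plus twice its standard deviation, cut at about 32% in these data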
* hit, by the source's call.

`Cc1ccccc1OCC(=O)Nc1nc(-c2ccncc2)cs1` gave Efflux pump mplx 0, ATG4B inh -10, CR mimetic SO 111 and GRK2 inh 2.
COc1ccc(S(=O)(=O)N2CCOCC2)cc1C(=O)N1CCCC1 was read as Efflux pump mplx 0, ATG4B inh 11, CR mimetic SO 85 and GRK2 inh 2.
Screening CCCCCC(=O)NC(=S)Nc1ccc2oc(=O)ccc2c1 returned Efflux pump mplx 0, ATG4B inh 5, CR mimetic SO 88 and GRK2 inh 4.
CN(C)CCNS(=O)(=O)c1ccc(N2CCN(c3ccc(F)cc3)CC2)c([N+](=O)[O-])c1 was read as Efflux pump mplx 11*, ATG4B inh -6, CR mimetic SO 103, GRK2 inh 0, Cmpd fluor yeast 82, CaMdr1 efflux inh 0, CaCdr2 efflux inh 95 and CaCdr1 efflux inh 0.
Screening COc1cc(S(=O)(=O)Nc2c(C)cc(C)cc2C)ccc1Cl returned Efflux pump mplx 0, ATG4B inh 3, CR mimetic SO 100 and GRK2 inh 0.
`CCCCCCCCCCOC(=O)Cn1c(COc2ccccc2)[n+](C)c2ccccc21` gave Efflux pump mplx 0, ATG4B inh 16, CR mimetic SO 82 and GRK2 inh 0.
Screening O=C1/C(=C/c2cccc(Br)c2)SC(=S)N1/N=C/c1cc([N+](=O)[O-])ccc1O returned Efflux pump mplx 0, ATG4B inh 7, CR mimetic SO 108, GRK2 inh 0, Cmpd fluor yeast 97, CaMdr1 efflux inh 0, CaCdr2 efflux inh 83 and CaCdr1 efflux inh 0.
Screening O=C(Oc1c(-c2ccccc2)c(=O)n2c3c(cccc13)CC2)c1ccco1 returned Efflux pump mplx 0, ATG4B inh 4, CR mimetic SO 102, GRK2 inh 5, Cmpd fluor yeast 97, CaMdr1 efflux inh 0, CaCdr2 efflux inh 106 and CaCdr1 efflux inh 0.
Screening CCC(Sc1nc2ccccc2[nH]1)C(=O)Nc1ccc(NC(C)=O)cc1 (configuration not stated) returned Efflux pump mplx 0.7*, ATG4B inh -10, CR mimetic SO 116, GRK2 inh 4, Cmpd fluor yeast 103, CaMdr1 efflux inh 0, CaCdr2 efflux inh 91 and CaCdr1 efflux inh 0.
`Cc1cc(C)cc(-n2ncc3c2CCCC3NC(=O)c2cc(C)[nH]n2)c1` (configuration not stated) gave Efflux pump mplx 0, ATG4B inh 7, CR mimetic SO 107, GRK2 inh 2, Cmpd fluor yeast 106, CaMdr1 efflux inh 0, CaCdr2 efflux inh 98 and CaCdr1 efflux inh 0.
Screening CCN1CCN(CC(=O)Nc2cc(C(F)(F)F)ccc2OCCOC)CC1 returned Efflux pump mplx 1.3*, ATG4B inh -8, CR mimetic SO 112, GRK2 inh 3, Cmpd fluor yeast 104, CaMdr1 efflux inh 0, CaCdr2 efflux inh 107 and CaCdr1 efflux inh 0.
For CN1CCN(c2ccccc2NC(=O)c2ccc(-c3ccc(Cl)c(Cl)c3)o2)CC1 the results were Efflux pump mplx 8.1*, ATG4B inh -9, CR mimetic SO 115, GRK2 inh 0, Cmpd fluor yeast 85, CaMdr1 efflux inh 0, CaCdr2 efflux inh 102 and CaCdr1 efflux inh 0.
For COc1ccc(-c2cc(C(=O)NCCN3CCOCC3)c3ccccc3n2)cc1OC the results were Efflux pump mplx 0, ATG4B inh -3, CR mimetic SO 97 and GRK2 inh 0.
`COc1cc([N+](=O)[O-])ccc1NC(=O)CSc1nncn1-c1cccnc1` gave Efflux pump mplx 0, ATG4B inh 8, CR mimetic SO 112 and GRK2 inh 1.
Cc1ccc(CNC(=O)CCc2c(C)nn(-c3ccc(N4CCOCC4)nn3)c2C)cc1 was read as Efflux pump mplx 2.0*, ATG4B inh 3, CR mimetic SO 114, GRK2 inh 3, Cmpd fluor yeast 100, CaMdr1 efflux inh 0, CaCdr2 efflux inh 112 and CaCdr1 efflux inh 0.
For O=C(COC(=O)/C=C/c1ccc(Cl)cc1)Nc1ccc2[nH]c(=O)[nH]c2c1 the results were Efflux pump mplx 0, ATG4B inh -8, CR mimetic SO 103 and GRK2 inh 0.

Screening data as filed in PubChem BioAssay.
